# Compound activity deposited in PubChem BioAssay by several laboratories.
# TMEM16A act = activators or potentiators of mouse TMEM16A chloride channel | Q8BHY3 | HEK293 TMEM16A/YFP-H148Q/I152L, iodide quench fluorescence; hits give low values | B-score at 10 µM | actives 0.3% (n = 340,000);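 active = fluorescence-ratio B-score plate-corrected deviation score at least 3 library SD below zero, with starting fluorescence score within 5 deviations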;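 also: channel opened by trigger with iodide after compound preincubation; score built on the fluorescence ratio of max minus min over baseline; more negative score means more quench and so TMEM16A activation or potentiation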
# PKA-R2B act = activators of human PKA-R2B complex. P22694+P31323. PKA-R2B holoenzyme dissociation, Cy5-IP20 fluorescence polarization; R2B truncated from residue 108, S112A mutant; 0% DMSO only, 100% 113 µM cGMP. activation, % at 11.4 µM. actives 0.079% (n = 340,000);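 active = activation above a cutoff set at the mean over all compounds plus 3 SD, cut at about 18% in these data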;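 also: higher means more holoenzyme dissociation and a rise in polarization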
# TMEM16A inh = mouse TMEM16A channel inhibition, primary screen | Q8BHY3 | HEK293 TMEM16A/YFP iodide influx fluorescence, ionomycin | normalized B-score (activity score, 25-100; higher = stronger inhibition) at 10 µM | actives 1.2% (n = 310,000) | AID 588511;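 active = ratio plate-corrected score three or more library SD toward inhibition, starting fluorescence score within five deviations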;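 also: score derived from kinetic fluorescence span divided by baseline fluorescence per well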
# PKA-R1A activ = activators of PKA-R1A complex | P00514+P68181 | PKA-R1A dissociation, Cy5-IP20 fluorescence polarization; scaled: DMSO 0%, 113 µM cGMP 100% | activation, % at 11.4 µM | actives 0.083% (n = 340,000);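 active = percent activation above the mean of all tested compounds plus 3 SD, cut at about 19% in these data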;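 also: higher means more PKAc released from R1A so a rise in polarization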
# CHT block = inhibitors of human choline transporter CHT | Q9GZV3 | CHT-expressing cells, membrane potential dye, choline response; hits give low values | B-score at 10 µM | actives 0.86% (n = 310,000);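 active = B-score over 3 SD under the library average, and starting fluorescence ratio not unusually high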;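 also: choline stimulus applied at its EC90 after an EC20 pre-addition; B-score computed on integrated fluorescence ratio after choline addition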
# Target sequence (Q9GZV3 whole entry, looked up): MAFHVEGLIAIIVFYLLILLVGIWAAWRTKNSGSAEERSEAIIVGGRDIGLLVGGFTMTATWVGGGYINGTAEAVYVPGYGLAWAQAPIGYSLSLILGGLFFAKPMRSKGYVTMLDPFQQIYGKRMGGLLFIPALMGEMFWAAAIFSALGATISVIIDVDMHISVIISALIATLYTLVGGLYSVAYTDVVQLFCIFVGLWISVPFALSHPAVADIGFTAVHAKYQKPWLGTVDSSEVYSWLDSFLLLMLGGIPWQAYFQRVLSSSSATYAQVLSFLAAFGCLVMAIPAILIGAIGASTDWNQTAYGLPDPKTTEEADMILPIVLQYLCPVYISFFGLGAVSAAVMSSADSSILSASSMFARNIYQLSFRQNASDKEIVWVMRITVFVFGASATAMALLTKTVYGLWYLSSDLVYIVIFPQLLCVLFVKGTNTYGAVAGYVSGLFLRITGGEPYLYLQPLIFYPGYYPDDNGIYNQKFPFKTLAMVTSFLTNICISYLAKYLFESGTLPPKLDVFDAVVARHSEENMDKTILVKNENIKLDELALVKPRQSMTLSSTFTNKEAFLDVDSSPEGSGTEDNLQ
# CHT allo act = allosterically activates the human high affinity choline transporter; CHT-expressing cells, membrane potential dye, choline EC20; hits give high values; LV-AA mutant CHT in HEK293 cells; B-score at 10 µM; actives 0.49% (n = 310,000);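 active = initial fluorescence not abnormally high and integrated response B-score, plate-corrected, over 3 SD above library mean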
# Numbers stand for hits; n = inactive; x = no result shown. Most compounds without a hit are left out; they make up all but 2.5% or so of the library.
SMILES,TMEM16A act,PKA-R2B act,TMEM16A inh,PKA-R1A activ,CHT block,CHT allo act
Cc1ccc(Cl)cc1NC(=O)N[C@@H](CC(C)C)C(=O)O,n,n,n,n,n,n
Cc1ccc(C(=O)NCCSc2ccc(Cl)cc2)cc1S(=O)(=O)Nc1ccccc1,n,n,100,n,n,n
CCc1ccc2oc(=O)cc(CN(C)Cc3ccccc3)c2c1,n,n,100,n,n,n
O=C(CN1C(=O)NC2NC(=O)NC21)N/N=C/c1ccc(F)cc1 (centres undefined),-7.5,n,n,n,n,n
O=C(O)C1=C(OCc2ccc(F)c(F)c2)C(=O)NCC1,n,x,n,x,n,n
Cc1ccc(-c2noc(Cn3cc(S(=O)(=O)N4CCCC4)ccc3=O)n2)cc1,n,n,x,n,x,x
COc1cc(CC(=O)OCC(=O)Nc2sccc2C(N)=O)cc(OC)c1OC,n,n,100,n,n,n
COc1cccc(NC(=O)Cn2c3ccccc3c3nc4n(c(=O)c32)CCCS4)c1,-52,n,n,n,n,n
COc1cnc(-c2ccccc2)nc1Oc1ccc(C(C)(C)C)cc1,n,n,n,n,n,n
CCc1cc(/C(Cc2ccc3ccccc3n2)=N\O)c(O)cc1O,n,n,100,n,n,n
COc1ccc(CCNc2ccc(C(CC(N)=O)NC(=O)c3cc(C)cc(C)c3)cc2[N+](=O)[O-])cc1 (centres undefined),n,n,n,n,n,n
Cc1cc(S(=O)(=O)Nc2ccc3c(c2)n(C)c(=O)n3C)ccc1F,n,n,100,n,n,n
Cc1nc(N)sc1-c1csc(N(C)c2ccc(O)cc2)n1,n,n,n,n,n,n
CC(C)CC(=O)Nc1c2c(nn1-c1cccc(Cl)c1)CS(=O)C2 (centres undefined),n,n,n,n,n,n
CC(C)=CCc1c(O)cc2c(=O)c3ccc(O)cc3oc2c1O,-7,n,n,n,n,n
COc1ccccc1-n1cnc2cc(NCc3ccco3)ccc21,n,n,n,n,n,13
C#CCOCCOCCOCCNc1nc(N2CCN(C(=O)CCCCCCCCCCNC(=O)[C@H]([C@@H](C)CC)n3cc(CCCCCN)nn3)CC2)nc(N2CCN(C(=O)CCCCCCCCCCNC(=O)[C@H](CO)n3cc(CCCCCN)nn3)CC2)n1,-17,n,25,n,n,n
N#Cc1cccc(NC(=O)Cn2cnc(S(=O)(=O)N3CCCCC3)c2)c1,n,n,n,n,n,n
CSc1nc2nc(C)c(CCC(=O)OCC(=O)Nc3ccc(F)cc3)c(C)n2n1,n,n,x,n,x,x
Cc1cc(/C=N/n2cnnc2)c(C)n1-c1ccc(OCc2ccccc2F)cc1,n,n,n,n,n,n
CSc1nc2ccc(NS(=O)(=O)c3ccc(Br)s3)cc2s1,n,n,25,n,n,n
CSCCC(NC(=O)c1ccco1)C(=O)Nc1ccc(C)cn1 (centres undefined),n,n,n,n,n,n
Cc1ccc(C(c2nnnn2C(C)(C)C)N(Cc2ccco2)Cc2cccs2)cc1 (centres undefined),x,n,n,n,n,n
O=C(Nc1ccccc1Cl)c1ccc(COc2ccc3c(c2)CCC3)cc1,-7.4,n,n,n,n,n
CN(C)CC(CCC(CN(C)C)C(=O)c1ccccc1)C(=O)c1ccccc1 (centres undefined),-9.5,n,x,n,x,x
O=C1C2CCCN2C(=S)N1C1CCCCC1 (centres undefined),n,n,n,n,n,n
CCCN(CCC)S(=O)(=O)c1ccc(C)cc1,n,n,n,n,n,n
CCC(C)c1ccccc1NC(=O)c1cc(C)no1 (centres undefined),n,n,n,n,n,n
